# VHR inh abs = blocks human VHR1 dual specificity phosphatase. P51452. recombinant VHR phosphatase, pNPP absorbance. inhibition, % at 13.3 µM. 290,000 compounds, 0.52% hits. AID 1654; in the data active = inhibition above about 50%
# Target sequence (P51452 whole entry, looked up): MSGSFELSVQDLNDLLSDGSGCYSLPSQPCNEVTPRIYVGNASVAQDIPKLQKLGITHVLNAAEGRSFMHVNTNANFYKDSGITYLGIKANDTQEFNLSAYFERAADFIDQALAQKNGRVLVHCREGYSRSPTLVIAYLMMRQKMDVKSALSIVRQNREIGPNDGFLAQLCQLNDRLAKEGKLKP
# Mtb hypoxia inh = inhibitors of hypoxia-regulated fluorescent reporter in Mycobacterium tuberculosis; M. tuberculosis hypoxia-regulated fluorescent reporter, fluorescence; fluorescence inhibition, % (test concentration not listed); 300,000 compounds, 0.1% hits; AID 1159583; in the data active = fluorescence inhibition mostly above about 23%, no sharp cut-off; inactive = mostly below about 17%
# Mtb bLac sens = beta-lactam sensitization of Mtb H37Rv; M. tuberculosis H37Rv growth with meropenem, percent inhibition; inhibition, % at 25 µM; 330,000 compounds, 0.27% hits; AID 434955; call rule not given here;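 note: growth measured after seven days incubation then overnight dye step; 0% = bacteria only wells and 100% = bacteria with antibiotic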
# GDH-TPI inh = GDH-TPI coupled enzyme inhibition counter-screen; GDH-TPI coupled enzyme counterscreen, NADH absorbance; inhibition, % at 4.8 µM; 360,000 compounds, 1.2% hits; in the data active = inhibition above about 30%;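 note: 0% = DMSO wells and 100% = wells lacking the enzyme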
# Mtb FBA inh = inhibitors of M. tuberculosis fructose-bisphosphate aldolase | purified M. tuberculosis FBA, fluorescence read-out | inhibition, % at 1 µM | 360,000 compounds, 2.3% hits | AID 588726; in the data active = inhibition above about 27%;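 note: 0% = vehicle and 100% = reference inhibitor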
# Target sequence (P9WQA3 whole entry, looked up): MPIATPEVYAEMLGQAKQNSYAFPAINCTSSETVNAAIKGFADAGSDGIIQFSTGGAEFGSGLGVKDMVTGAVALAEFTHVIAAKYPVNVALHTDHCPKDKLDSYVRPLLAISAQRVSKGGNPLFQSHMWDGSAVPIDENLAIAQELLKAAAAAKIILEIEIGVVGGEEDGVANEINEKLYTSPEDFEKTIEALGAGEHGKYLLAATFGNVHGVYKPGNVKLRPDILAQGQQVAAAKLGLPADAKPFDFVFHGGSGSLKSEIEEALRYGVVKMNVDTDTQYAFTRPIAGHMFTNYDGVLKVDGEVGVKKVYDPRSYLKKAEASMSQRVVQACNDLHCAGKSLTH
# Numbers without * were called inactive; u = inconclusive; x = no result shown; + = active, no number. In the library only some 3.6% were active in any assay of this set; here they are far more common.
SMILES,VHR inh abs,Mtb hypoxia inh,Mtb bLac sens,GDH-TPI inh,Mtb FBA inh
Cc1ccccc1-n1c(C)cc(C=NNC(=O)c2ccc(CN3CCOCC3)cc2)c1C,x,8.8,x,x,x
CCOC(=O)c1ccc(-c2ccc(CO)o2)cc1,23.1,10.1,-4.9,18.9,+
Cc1ccccc1C(=O)Nc1ccc(C(=O)NN=Cc2ccncc2)cc1,x,7.1,x,x,x
N#CCCn1cc(C=N/N=C2\NC(=O)C(CC(=O)O)S2)c(-c2ccc(F)cc2)n1 (configuration not stated),x,-5.1,x,x,x
CCOC(=O)CN1C(=O)NC(c2ccccc2)C(C(=O)OC)=C1C (configuration not stated),x,-1.6,x,x,x
O=[N+]([O-])c1cccc(C=Nn2c(-c3cccnc3)n[nH]c2=S)c1,x,-4.1,x,x,x
CC(C)Oc1ccc(CCC(=O)NN=Cc2ccc3c(c2)OCO3)cc1,x,0.0,x,x,x
COc1cccc2c(=O)ccoc12,-24.6,10.0,-0.2,-6.8,17.4
CCOC(=O)CN1N=C(/C=C/c2ccc(OC)cc2)CCC1=O,6.0,x,-13.4,37.9*,1.1
Nn1c(SCc2ccc(F)cc2)nnc1-c1ccccn1,13.1,-6.5,21.1,-3.1,-0.8
O=C(O)COc1ccccc1C=NNC(=O)c1ccc(NS(=O)(=O)c2cccs2)cc1,x,9.6,3.1,22.0,-1.0
O=C(c1cc(N2CCOCC2)c(F)cc1[N+](=O)[O-])N1CCOCC1,-6.1,-1.0,-1.4,15.4,51.3*
COc1ccc(C=NNC(=O)c2ccc([N+](=O)[O-])c(C)c2)cc1COc1ccccc1C(N)=O,x,-3.7,x,x,x
N#CC1(C#N)COC23CCCCC2C1(C#N)C(=N)O3 (configuration not stated),-3.2,3.1,-12.9,-1.6,26.2
CCC(C)C(C(=O)NCCCCCCCCCCC(=O)N1CCNCC1)n1cc(CCCCCN)nn1 (configuration not stated),x,5.8,x,x,x
COc1ccccc1/C=C/CN1CCC(Oc2ccc(C(=O)N3CCCC3)cc2)CC1,52.8*,-3.7,-5.6,-4.5,1.4
Cc1cc(=O)oc2cc(NC(=O)c3cc(F)ccc3F)ccc12,x,-0.3,-1.7,12.8,7.3
Cc1cc(=O)[nH]c(NN=Cc2c(Cl)cccc2Cl)n1,x,x,x,17.0,-1.6
CC(=O)Nc1ccccc1-c1cccc2nccn12,x,x,x,5.8,125.1*
O=C1C(Cc2ccccc2)NCCCCC(c2ccc(Cl)cc2)N1Cc1ccccc1 (configuration not stated),x,12.2,x,x,x
O=C(Nc1ccccc1[N+](=O)[O-])C1=C(O)CCn2c1nc1ccccc12,6.4,10.9,6.6,39.2*,1.0
CC(=NNC(=O)Nc1ccccc1)c1ccccc1,x,0.3,x,x,x
CCNC(=S)NN=Cc1ccc(C(=O)O)cc1,x,9.5,x,x,x
CCCc1cc(NCCN(C)C)n2c(nc3ccccc32)c1C#N,19.3,11.4,-2.5,11.7,162.3*
COC(=O)C1(CCSC)NC(c2ccc(O)cc2)C2C(=O)N(c3ccc(F)cc3)C(=O)C21 (configuration not stated),-41.8,-5.1,4.2,8.1,114.4*
SMILES,VHR inh abs,Mtb hypoxia inh,Mtb bLac sens,GDH-TPI inh,Mtb FBA inh
COc1cc(/C=C2\SC(=S)N(CC(=O)Nc3ccc(O)cc3)C2=O)cc(OC)c1OC,55.8*,-4.8,x,8.3,-2.1
Cc1cc2cc3c(cc2nc1SCC(=O)N1CCCC1)OCCO3,52.9*,10.4,x,13.8,5.6
Cc1cccc(C2=NN(c3ccccc3)[C@H](CO)[C@H]2c2ccccc2)c1,x,4.6,x,-9.4,59.3*
COc1ccccc1-c1nc(C#N)c(N2CCC(Cc3ccccc3)CC2)o1,23.5,-5.5,-6.5,19.1,44.3*
COC(=O)C1CC[C@@](C)(c2ccc(OC)cc2)C1(C)C (some centres not stated),x,13.4,x,x,x
CC(C)CC(NC(=O)c1nc[nH]c1C(=O)N1CCN(c2ccccc2)CC1)C(=O)OCc1ccccc1 (configuration not stated),x,5.9,x,x,x
COc1ccc(N(CC(=O)N/N=C/c2cccnc2)S(=O)(=O)c2ccccc2)c(OC)c1,52.8*,x,-3.8,-10.5,2.5
CN(C(=O)COC(=O)c1ccc(Cl)cc1N)C1CCS(=O)(=O)C1 (configuration not stated),-6.4,x,-15.4,5.1,66.6*
CC(=NOCC(=O)NN=Cc1ccccc1)c1cccs1,x,-0.4,x,x,x
Cc1ccc2nc(-c3ccc(SCC(=O)O)nc3)[nH]c2c1,22.6,x,2.3,53.1*,+
COc1ccc(C(=O)N/C(=C\c2cccs2)c2nc3ccccc3[nH]2)cc1OC,24.6,4.0,u,49.0*,3.7
CCc1cc(=O)oc2cc(OCC(=O)N3CCc4ccccc43)ccc12,13.9,x,x,x,x
COc1ccccc1C(=O)N/N=C/C(C)=C/c1ccccc1,-8.3,x,-1.7,32.2*,-5.2
Cc1ccc(/C=N\Nc2nc3ccc(Cl)cc3[nH]2)o1,17.7,x,92.5,44.8*,-0.6
COCCn1c(=NC(=O)c2ccc(S(=O)(=O)N3CCOCC3)cc2)sc2cc(S(N)(=O)=O)ccc21,20.8,6.2,-9.1,32.8*,0.2
O=C(NCC1CCCO1)c1ccc(-c2cccc(C(F)(F)F)c2)o1 (configuration not stated),22.5,4.9,4.6,0.7,3.2
Cc1ccc(/C=N/NC(=O)Cc2c(F)cccc2Cl)s1,52.8*,x,11.9,15.4,1.9
CN(C)/C=C/C(=O)c1ccc(F)cc1,12.3,-4.1,6.9,28.3,-0.2
Cc1nn(-c2ccccc2)c(Cl)c1/C=N/Nc1ccc(S(=O)(=O)Nc2ccccc2C(=O)O)cc1[N+](=O)[O-],32.7,x,14.6,47.1*,-5.5
CCCOc1ccc2ccccc2c1C=Nn1c(C)nnc1-n1nc(C)cc1C,x,12.3,x,x,x
Cc1ccccc1-c1n[nH]c(=S)n1/N=C/C=C/c1ccco1,17.2,x,2.4,43.5*,-1.1
c1ccc2c(N3CCCCC3)nc(N3CCOCC3)nc2c1,8.2,9.4,-9.2,12.7,10.8
CC(=NNC(=O)C(N)=O)c1ccc(Br)cc1,x,-0.7,x,x,x
c1ccc(Cn2nnc3c(N4CCN(Cc5ccc6c(c5)OCO6)CC4)ncnc32)cc1,51.4*,0.9,71.3,2.5,1.1
COc1ccc(Oc2ccc(N/C=C3\CCCC3=O)cc2)cc1,-7.2,10.3,67.8,39.5*,-2.7
SMILES,VHR inh abs,Mtb hypoxia inh,Mtb bLac sens,GDH-TPI inh,Mtb FBA inh
NC(=O)CCCn1c(C(=O)c2ccc(Cl)cc2)c2ccc([N+](=O)[O-])cc2[n+]1[O-],x,40.1*,-0.9,16.2,-0.6
O=C(N1CCN(c2ccccc2)CC1)C(F)(F)C(F)F,51.6*,-2.0,2.0,0.0,2.7
N#Cc1nc(-c2ccccc2Cl)oc1N1CCN(C(=O)c2ccco2)CC1,17.5,7.5,u,9.9,4.9
COc1ccc(/C(C#N)=C/c2ccccn2)cc1,9.5,x,8.0,31.9*,24.4
COC(=O)[C@@]1(Cc2ccc(F)cc2)C2c3cc(C(=O)N(C)C)n(Cc4nc5ccccc5[nH]4)c3CC2CN1C(=O)c1ccccc1 (some centres not stated),x,5.5,x,x,x
C=CCNc1nc(C(=O)OCC(=O)NCc2cccc(Cl)c2)cs1,x,33.7*,0.2,-3.0,-0.9
COc1ccc(C(=O)NC(C)c2nnc(SCC(=O)NC3CCCC3)n2C)cc1 (configuration not stated),52.9*,1.4,-0.1,5.0,1.3
O=C(NC1CCC(=O)N(C(CSc2ccc(Br)cc2)Cc2ccccc2)CC1)OCc1ccccc1 (configuration not stated),x,-0.4,x,x,x
Cn1c(=O)n(Cc2ccccc2)c(=O)c2c1nc1n2CCCN1C1CCCCC1,x,8.1,99.8,10.8,3.3
Cc1c(Cl)c(=O)oc2cc(OC(C)C)ccc12,-0.9,x,-3.0,25.4,+
